A short description of assay [1]: Viability qHTS for spleen associated tyrosine kinase inhibitor (SYKi) naive MV4-11 cells (AID 1963823). Further: nearly all actives have a fitted effect of over 40% in size. The note with it: MV4-11 AML viability, CellTiter-Glo luminescence, 72 h; series mostly up to 45 µM. In short, it runs like this:
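In this viability screen, compounds acted on SYK inhibitor naive MV4-11 cells for three days (72 hr, 37 C). Remaining viable cells were measured by CellTiter-Glo luminescence following a 10 min room-temperature development.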
For orientation: In qHTS, concentration-response curves come from the screen itself.

A short description of assay [2]: Viability qHTS for spleen associated tyrosine kinase inhibitor (SYKi) drug resistant MV4-11 cells (AID 1963824). Further: nearly all actives have a fitted effect of over 35% in size. The note with it: SYKi-resistant MV4-11 viability, CellTiter-Glo, 72 h; series mostly up to 45 µM. In a few lines: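 SYK inhibitor-resistant MV4-11 AML cells, 500 per well, added to predispensed compounds and incubated 72 hr at 37 C, 5% CO2. Viability measured by CellTiter-Glo luminescence after 10 min at room temperature.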

A short description of assay [3]: Quantitative highthroughput screen to assess conditional lethalithy of NOMO1 cells grown in RPMI1640 with untreated serum (RPMI+s) (AID 1963876). Further: nearly all actives have a fitted effect of over 35% in size.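 On Viability: 100% = DMSO wells and 0% = empty wells without cells.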 The note with it: NOMO1 AML cells in RPMI+serum, CellTiter-Glo viability, 48 h; series mostly up to 45.8 µM. In a few lines: (§1)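 Each medium arm—HPLM with 10% dialyzed FBS, or RPMI1640 with 5 mM glucose and 10% untreated or dialyzed FBS—was screened against an 11-point, 3-fold compound titration for 48 h at 37 °C, with CellTiter-Glo luminescence as endpoint.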

The nature of assay [4]: Quantitative highthroughput screen to assess conditional lethalithy of NOMO1 cells grown in Human Plasma-Like Medium with dialyzed fetal bovine serum (HPLM+ds) (AID 1963878). Further: nearly all actives have a fitted effect of over 35% in size.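 On Viability: 100% = DMSO wells and 0% = empty wells on each plate.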 The note with it: NOMO1 AML cells in HPLM+ds, CellTiter-Glo viability, 48 h; series mostly up to 45.8 µM. In short, it runs like this:
as §1

Assay [5] is described as follows: Quantitative highthroughput screen to assess conditional lethalithy of P12 Ichikawa cells grown in Human Plasma-Like Medium with dialyzed fetal bovine serum (HPLM+ds) (AID 1963879). Further: nearly all actives have a fitted effect of over 35% in size. The conditions noted are these: ATP luminescence, 48 h; Potency: viability; series mostly up to 45.8 µM. In a few lines: as §1
Assay [6] can be described thus: Quantitative highthroughput screen to assess conditional lethalithy of P12 Ichikawa cells grown in RPMI1640 with untreated serum (RPMI+s) (AID 1963881). Further: nearly all actives have a fitted effect of over 35% in size.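 On Viability: 100% = DMSO wells and 0% = empty wells without cells.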 The conditions noted are these: ATP luminescence, 48 h; Potency: viability; series mostly up to 45.8 µM. In a few lines: as §1
A short description of assay [7]: Quantitative highthroughput screen to assess conditional lethalithy of SEM cells grown in Human Plasma-Like Medium with dialyzed fetal bovine serum (HPLM+ds) (AID 1963882). Further: nearly all actives have a fitted effect of over 35% in size. The conditions noted are these: SEM B-ALL cells in HPLM+ds, CellTiter-Glo viability, 48 h; series mostly up to 45.8 µM. In short, it runs like this:
as §1
For orientation: ATP-based viability assays read luminescence as a measure of living cells.

Assay [8] can be described thus: Quantitative highthroughput screen to assess conditional lethalithy of SEM cells grown in RPMI1640 with unreated serum (RPMI+s) (AID 1963883). Further: nearly all actives have a fitted effect of over 35% in size.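 On Viability: 100% = DMSO wells and 0% = empty wells without cells.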 The note with it: SEM B-ALL cells, CellTiter-Glo viability, 48 h; series mostly up to 45.8 µM. In a few lines: as §1
The nature of assay [9]: Quantitative highthroughput screen to assess conditional lethalithy of SEM cells grown in RPMI1640 with dialyzed fetal bovine serum (RPMI+ds) (AID 1963884). Further: nearly all actives have a fitted effect of over 35% in size.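 On Viability: 100% = DMSO control wells and 0% = empty wells without cells.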 The conditions noted are these: SEM B-ALL cells, RPMI+dialyzed FBS, CellTiter-Glo viability, 48 h; series mostly up to 45.8 µM. In short, it runs like this:
as §1

A short description of assay [10]: Cellular viability qHTS for adrenocortical cancer (ACC) cell line SW-13 (AID 1963989). Further: nearly all actives have a fitted effect of over 65% in size.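 On activity (max response): cells grown in serum-free medium with ITS supplement; on the % scale 0 is the no-effect control and ±100 the full control effect.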 The note with it: SW-13 ACC cells viability, CellTiter-Glo, 48 h; activity (max response): active compounds read low. In short, it runs like this: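 Viability was read as CellTiter-Glo luminescence after 48 h compound treatment (up to 46 uM final) of SW-13 cells grown serum-free; titration curves were fit with a four-parameter logistic model to give IC50 and efficacy.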

Assay [11] can be described thus: Cellular viability qHTS for adrenocortical cancer (ACC) cell line NCI-H295R (AID 1963990). Further: nearly all actives have a fitted effect of over 60% in size. The conditions noted are these: CellTiter-Glo ATP luminescence, 48 h; series mostly up to 46.1 µM. In short, it runs like this:
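CellTiter-Glo ATP luminescence, read 48 h after compound addition, measured viability of NCI-H295R adrenocortical cells grown serum-free with ITS. Final concentrations spanned up to 46 uM. Data normalized to DMSO and doxorubicin, fitted for IC50 and maximal response.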

The nature of assay [12]: Quantitative highthroughput screen to assess conditional lethalithy of P12 Ichikawa cells grown in RPMI1640 with dialyzed fetal bovine serum (RPMI+ds) (AID 1963880). Further: nearly all actives have a fitted effect of over 35% in size.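 On Viability: 100% = DMSO wells and 0% = empty wells on each plate.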 The note with it: ATP luminescence, 48 h; Potency: P12-Ichikawa viability; series mostly up to 45.8 µM. In a few lines:
as §1

Values joined by “and” are separate entries in the source; they are usually repeats but may differ in a detail not shown here. Identical values can stand only once. Inconclusive results are not listed. Unmarked numbers belong to inactive results. Active and inactive are the calls of the source. The call rests on the fitted dose curve; in most records, active means well fitted curve in the direction sought with a large enough effect; inconclusive means small, poorly fitted or top-dose-only effect, or another doubt; inactive means no such curve, though single readings can be large; an effect the other way counts as inactive or inconclusive.
Potency means the concentration at half of the fitted maximal effect.

`CC(C)(C#N)c1cc(Cn2cncn2)cc(C(C)(C)C#N)c1`: the Potency entry in assay [1], in [2], in [3], in assay [4], in [5] and in assay [6] was “inactive” each time. Also, the Potency entry in assay [7], in assay [8], in assay [9] and in assay [11] was “inactive” throughout. Further, the activity (max response) in assay [10] is 5.22%.

Turning to `COc1cc(N2CCC(N(C)C)CC2)ccc1Nc1ncc(Cl)c(Nc2ccccc2P(C)(C)=O)n1`, the Potency in assay [1] is 66.1 nM (active); in assay [2], 116 nM (active) and 148 nM (active); in assay [3] it was 2.63 µM (active); in [4] it was 1.05 µM (active); in assay [5] it was 0.933 µM (active); in assay [6] it was 2.09 µM (active). In addition, the Potency in assay [7] was 0.467 µM (active); in [9] it was 0.524 µM (active); in [10] it was 2 µM (active); in [11], 8.91 µM (active).

Take `CN[C@H]1CCc2cc(OC)c(OC)c(OC)c2-c2ccc(OC)c(=O)cc21`: the Potency in [1] is 93.4 nM (active); in assay [2], 0.0934 µM (active); in assay [3], 0.0093 µM (active); in assay [5], 0.0118 µM (active); in assay [12], 0.0105 µM (active); in [6], 0.0105 µM (active). Moreover, the Potency in [7] is 0.0066 µM (active); in [8], 0.0083 µM (active); in assay [9], 0.0074 µM (active); in assay [10], 0.1 µM (active); in [11], 0.0891 µM (active).

On to `COc1cc(OC)c(C(=O)CCCN2CCCC2)c(OC)c1`, for which the Potency result in assay [1], in [2], in assay [3], in assay [5], in [12] and in [6] was “inactive” throughout. The Potency entry in assay [7], in assay [8] and in assay [9] was “inactive” each time. The activity (max response) in assay [10] is 9.88% and 2.45%.

Take `CCc1cc(-c2n[nH]c(C)c2-c2ccc3c(c2)OCCO3)c(O)cc1O`: the Potency in [1] is 2350 nM (active); in assay [2] it was 4.17 µM (active); in assay [3] it was 9.35 µM (active); in assay [4], 11.8 µM (active); in [10], 14.1 µM (active); in [11], 15.8 µM (active).

For the compound `Nc1cc(C(F)(F)F)c(-c2cc(N3CCOCC3)nc(N3CCOCC3)n2)cn1`, the Potency in assay [1] was 2.06 µM (active) and 1.86 µM (active); in [2], 1.46 µM (active) and 2.09 µM (active); in [3] it was 1.87 µM (active); in assay [4] it was 1.18 µM (active); in assay [12], 1.32 µM (active); in assay [7], 0.935 µM (active). The Potency was 1.05 µM (active) in assay [8], 0.833 µM (active) in assay [9], 2 µM (active) in assay [10] and 3.16 µM (active) in [11].

As to `C=CC(=O)Nc1cc2c(Nc3ccc(F)c(Cl)c3)ncnc2cc1C#CC(C)(C)N1CCN(C)CC1`, the Potency in assay [1] is 590 nM (active); in assay [2], 0.517 µM (active); in assay [3], 9.35 µM (active); in assay [4] it was 5.26 µM (active); in assay [12], 5.26 µM (active); in assay [6] it was 5.9 µM (active). In addition, the Potency was 2.96 µM (active) in assay [7]; 2.96 µM (active) in assay [8]; 3.32 µM (active) in assay [9]; 3.16 µM (active) in [10]; 3.16 µM (active) in assay [11].

For the compound `CCC(=O)O[C@]1(C(=O)SCF)[C@H](C)C[C@H]2[C@@H]3C[C@H](F)C4=CC(=O)C=C[C@]4(C)[C@@]3(F)[C@@H](O)C[C@@]21C`, the Potency in assay [1] was 3.3 nM (active) and 8.3 nM (active); in assay [2], 1.18 µM (active). Besides, the Potency result in assay [3], in [4] and in [11] was “inactive” throughout. Besides, the activity (max response) in assay [10] is 0.482% and -2.88%.

As to `COc1cc([C@@H]2c3cc4c(cc3[C@H](O)[C@H]3COC(=O)[C@H]23)OCO4)cc(OC)c1OC`, the Potency in assay [1] is 26.6 nM (active) and 26.3 nM (active); in [2] it was 37.6 nM (active) and 37.2 nM (active); in assay [3], 0.0042 µM (active); in assay [5] it was 0.0019 µM (active); in [12], 0.0021 µM (active); in [6] it was 0.0021 µM (active). Moreover, the Potency in assay [7] was 0.0026 µM (active); in assay [8], 0.0019 µM (active); in [9] it was 0.0026 µM (active); in [10], 9.2 nM (active) and 44.7 nM (active); in assay [11], 7.3 nM (active) and 50.1 nM (active).

As to `O=C(NCCCNc1nc(Nc2cccc(NC(=O)N3CCCC3)c2)ncc1I)c1cccs1`, the Potency in assay [1] was 51.7 nM (active); in [2] it was 164 nM (active) and 263 nM (active). In addition, the Potency entry in [3], in assay [4], in assay [5], in assay [12], in [6] and in [11] was “inactive” in each case.

In the case of `Cc1cc(Cl)ccc1OCCCC(=O)NO`, the Potency in assay [1] is 14800 nM (active); in [2], 13.2 µM (active); in assay [3] it was 14.8 µM (active); in [5], 8.33 µM (active); in [12], 1.48 µM (active); in assay [6], 5.9 µM (active). For the same compound, the Potency was 9.35 µM (active) in assay [7], 10.5 µM (active) in assay [8], 9.35 µM (active) in assay [9] and 1.26 µM (active) in [11].

As to `COc1cc(C(=O)NC2CCN(C)CC2)ccc1Nc1ncc2c(n1)N(C1CCCC1)CCC(=O)N2C(C)C`, the Potency is 5900 nM (active) in assay [1]; 4.17 µM (active) in [2]; 20.9 µM (active) in assay [3]; 14.8 µM (active) in assay [4]; 9.35 µM (active) in assay [5]; 16.6 µM (active) in assay [12]. The results for the Potency in assay [6], in assay [10] and in assay [11] were 11.8 µM (active), 25.1 µM (active) and 25.1 µM (active), respectively.

With `CN(C)CCC=C1c2ccccc2C=Cc2ccccc21`, the Potency in assay [1] was 18600 nM (active); in assay [2], 14.8 µM (active); in assay [3], 20.9 µM (active); in assay [4] it was 18.7 µM (active). Besides, the Potency result in assay [5], in assay [12], in assay [8] and in assay [9] was “inactive” each time.

The record behind these values is PubChem BioAssay (NCATS).
